CYP2C19 inhib: human CYP2C19 inhibition. CYP2C19 Supersomes, luciferin-H EGE luminescence, 30 min. P33261. hit rate 21% among 96,000. inhibition, % at 5 µM;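 active = CYP2C19 inhibition above a set limit at 5 µM in the primary screen, cut at about 50% in these data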;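 also: plate controls were negative control wells for no effect and 2.5 mM tranylcypromine positive control for full effect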
Target sequence (P33261 whole entry, looked up): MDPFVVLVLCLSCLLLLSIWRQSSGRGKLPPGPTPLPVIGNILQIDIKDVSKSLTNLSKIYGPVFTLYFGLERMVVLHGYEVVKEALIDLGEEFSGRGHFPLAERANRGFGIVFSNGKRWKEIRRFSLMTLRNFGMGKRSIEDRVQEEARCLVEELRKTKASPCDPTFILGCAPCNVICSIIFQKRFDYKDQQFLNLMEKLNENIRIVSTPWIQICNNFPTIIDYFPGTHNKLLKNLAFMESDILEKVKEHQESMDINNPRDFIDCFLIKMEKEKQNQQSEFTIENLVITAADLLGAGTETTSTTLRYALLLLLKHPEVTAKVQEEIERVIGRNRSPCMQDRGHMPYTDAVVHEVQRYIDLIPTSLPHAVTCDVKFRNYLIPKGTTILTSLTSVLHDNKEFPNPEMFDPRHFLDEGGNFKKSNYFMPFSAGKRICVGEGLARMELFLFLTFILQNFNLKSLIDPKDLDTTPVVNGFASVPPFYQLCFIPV
Measles CPE: protection of cells from measles virus. Measles virus-infected cells, CPE protection, absorbance. protection (pct of control), % at 4 µM. hit rate 1.5% among 140,000. AID 841; in the data active = protection mostly above about 24%, no sharp cut-off; inactive = mostly below about 26%
CYP2C9 inh: blocks human cytochrome P450 2C9; P11712; CYP2C9 Supersomes, luciferin-H conversion, luminescence; inhibition, % at 5 µM; hit rate 20% among 96,000;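 active = blocking of liver enzyme CYP2C9 beyond about 50% at 5 µM, limit read from the data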
CYP2C9 act: activators of human CYP2C9; recombinant CYP2C9, luciferin-H conversion, luminescence; hits give high values; factor 1 = untreated enzyme, 0 = blocked; activation factor at 5 µM; P11712; hit rate 1.4% among 96,000;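 active = activation factor of 2 or more for CYP2C9 at a 5 µM dose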;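 also: 0 = sulfaphenazole-blocked wells and 1 = vehicle-only wells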
CYP2C19 act: cytochrome P450 2C19 (human) activation | AID 1025 | activation factor at 5 µM | recombinant CYP2C19, luciferin-H EGE luminescence; hits give high values; 0 = fully inhibited enzyme, 1 = untreated enzyme | 96,000 tested, under 10 active;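 active = activation factor of at least 2 at 5 µM in the primary screen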;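 also: 0 = wells with 2.5 mM tranylcypromine and 1 = vehicle-only wells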
Active calls of the source: *; / = no result given. Only some compounds are listed: those with a hit (about 22% of all), similar ones and a draw of the others.

SMILES | CYP2C19 inhib | Measles CPE | CYP2C9 inh | CYP2C9 act | CYP2C19 act
CCCCN1C(=O)NC(=O)C2(Cc3cc(C)ccc3N(C)C2)C1=O (stereo not drawn) | 30.9 | 3.7 | 26.0 | 0.7 | 0.7
O=C(C1CC(=O)N(C2CCCCC2)C1)N1CCC2(CC1)OCCO2 (stereo not drawn) | -1.8 | 6.1 | -13.0 | 1.1 | 1
CCCCn1c(O)c(C(C)=NC(C)c2ccccc2)c(=O)[nH]c1=O (stereo not drawn) | 53.5* | 24.9 | 77.3* | 0.2 | 0.5
Fc1ccc2c(c1)nnn2C1CCN(Cc2nnnn2C2CCCCC2)CC1 | 66.8* | 14.5 | 75.1* | 0.2 | 0.3
CCn1c(O)c(/C(C)=N/N2CCCCC2c2cccnc2)c(=O)[nH]c1=S (stereo not drawn) | / | 12.3 | / | / | /
CCCC1(CCC)C(=O)NC(=Nc2ccccc2)NC1=O | 6.6 | 5.2 | 53.6* | 0.5 | 0.9
CC(=NCC1CCCO1)c1c(O)n(-c2ccc(C)cc2)c(=O)[nH]c1=O (stereo not drawn) | -18.8 | 10.2 | 6.3 | 0.9 | 1.2
O=C(CCN1C(=O)COc2ccccc21)N1CCC2(CC1)OCCO2 | 86.9* | 8.4 | -12.1 | 1.1 | 0.1
COc1ccc(C(=O)C2(C)N(O)C(C)C(c3cccs3)=[N+]2[O-])cc1 (stereo not drawn) | 41.7 | 13.3 | 41.9 | 0.6 | 0.6
COc1cc(CN2C(=O)NC(=O)C3(Cc4cc(C)ccc4N(C)C3)C2=O)cc(OC)c1 (stereo not drawn) | 36.2 | 7.3 | 48.3 | 0.5 | 0.6
O=C(C1CCC(=O)N1Cc1ccccc1Cl)N1CCC2(CC1)OCCO2 (stereo not drawn) | 10.2 | 4.5 | 12.6 | 0.9 | 0.9
Cc1nc2cc(C(F)(F)F)ccc2n1C1CCN(Cc2nnnn2CCc2ccccc2)CC1 | / | 13.8 | / | / | /
OC12ONC(c3ccccn3)C1N1CCC2CC1 (stereo not drawn) | / | 5.2 | / | / | /
COc1ccc(Cn2c(O)c(C=NCCCn3ccnc3)c(=O)[nH]c2=O)cc1 | 4.9 | 5.8 | 62.8* | 0.4 | 1
CCN(c1ccc(C(O)(C(=O)OC)C(F)(F)F)cc1)S(=O)(=O)c1ccccc1 (stereo not drawn) | 95.3* | 7.6 | 78.7* | 0.2 | 0
CCCc1nc2ccccc2c(=O)n1-c1ccccc1OC | 23.0 | 12.3 | 9.0 | 0.9 | 0.8
O=C(Cc1ccc(Br)cc1)N1CCN(Cc2ccccc2)CC1 | 83.6* | 85.6* | 86.7* | 0.1 | 0.2
O=C(Oc1ccc([N+](=O)[O-])cc1)N1CCC(N2CCCCC2)CC1 | / | 35.3 | / | / | /
CCN(CC)CC(=O)Nc1ccc(Cl)cc1C(=O)c1ccccc1 | / | 0.6 | / | / | /
O=c1cccc2n1CC1CC2CN(Cc2cccc(Cl)c2Cl)C1 (stereo not drawn) | 88.5* | 42.7* | 25.8 | 0.7 | 0.1
CC(=NCCN1CCOCC1)c1c(O)n(Cc2ccccc2)c(=O)[nH]c1=O | -10.3 | 11.5 | -4.0 | 1 | 1.1
CCOC(=O)C(O)(c1ccc(NC(=O)Oc2ccccc2)cc1)C(F)(F)F (stereo not drawn) | / | 26.2 | / | / | /
COc1ccc(-c2cc(=Nc3ccccc3)c3cc(C)ccc3o2)cc1 | / | 12.6 | / | / | /
CC(=NCc1cccnc1)c1c(O)n(Cc2ccccc2)c(=O)[nH]c1=O | / | 8.7 | / | / | /
CCCCn1c(O)c(C(CC)=NC(C)c2ccccc2)c(=O)[nH]c1=O (stereo not drawn) | 71.2* | 15.4 | 90.9* | 0.1 | 0.3
SMILES | CYP2C19 inhib | Measles CPE | CYP2C9 inh | CYP2C9 act | CYP2C19 act
Cc1ccccc1OCCN=Cc1c(O)n(C)c(=O)n(C)c1=O | 64.1* | 4.3 | 26.7 | 0.7 | 0.4
CCOC(=O)c1c(C)n(Cc2ccccc2)c2ccc(OCC(O)Cn3nc(C)nc3C)cc12 (stereo not drawn) | 53.8* | 3.6 | 62.3* | 0.4 | 0.5
CN(Cc1ccccc1)C(=C(Cl)Cl)/C(=C1/NCCN1Cc1ccc(Cl)nc1)[N+](=O)[O-] | 92.6* | 14.2 | 48.8 | 0.5 | 0.1
O=c1c2ccccc2nc(N2CCCC2)n1-c1ccc(Cl)cc1 | 67.4* | 27.3 | 13.4 | 0.9 | 0.3
COc1ccc(OC)c(N2C(=O)NC(=O)C3(Cc4cc(C)ccc4N(C)C3)C2=O)c1 (stereo not drawn) | 39.5 | 4.2 | 80.1* | 0.2 | 0.6
COc1cc2c(cc1OC)C(C(=O)N1CCC3(CC1)OCCO3)C(c1ccccc1F)N(C)C2=O (stereo not drawn) | / | 3.0 | / | / | /
CCCCNc1ccncc1S(=O)(=O)NC(=O)NC(C)C | / | 11.8 | / | / | /
C#CCN(C)C(C)Cc1ccccc1 (stereo not drawn) | / | 6.4 | / | / | /
CC(C)OC(=O)C1C(=O)NC2(C)CC1c1ccccc1O2 (stereo not drawn) | 60.5* | 5.6 | 12.6 | 0.9 | 0.4
COc1cc2c(cc1C=O)OCO2 | / | 35.1* | / | / | /
CC(C)(C)C(O)C(Oc1ccc(Cl)cc1)n1cncn1 (stereo not drawn) | 95.4* | 6.6 | 58.2* | 0.4 | 0
CC1CN(CCc2ccccc2)CC(C)O1 (stereo not drawn) | 5.5 | 16.5 | -7.4 | 1.1 | 0.9
N=C1c2ccccc2CN1NC(=O)c1ccc(F)cc1 | -2.7 | 3.3 | 26.4 | 0.7 | 1
O=C(CNS(=O)(=O)c1ccc(Br)s1)N1CCC2(CC1)OCCO2 | 58.2* | 8.9 | 27.2 | 0.7 | 0.4
CCOC(=O)C1C(=O)NC2(C)CC1c1cc(OC)ccc1O2 (stereo not drawn) | 2.3 | 23.7 | -2.9 | 1 | 1
CCC(=O)c1cn(Cc2ccc(C#N)cc2)c2ccccc12 | 38.6 | 18.5 | 44.1 | 0.6 | 0.6
CN1CCN(c2ccc([N+](=O)[O-])c(NCc3ccco3)c2)CC1 | / | 9.6 | / | / | /
CP(C)(=O)CCC(=O)O | -17.4 | 37.7* | -20.7 | 1.2 | 1.2
CCOC(=O)[C@@]1(C#N)[C@@H]2C=CC(C(N)=O)=CN2[C@@H](C(N)=O)[C@@H]1c1cccc(Cl)c1 | 39.1 | 46.9* | 58.9* | 0.4 | 0.6
O=C(C1CCN(c2nc3ccc(Br)cc3s2)CC1)N1CCC2(CC1)OCCO2 | 6.9 | 18.9 | 16.6 | 0.8 | 0.9
C=CCn1c(O)c(C(CC)=NC(C)c2ccccc2)c(=O)[nH]c1=O (stereo not drawn) | 65.7* | 2.1 | 63.0* | 0.4 | 0.3
CCCCn1c(O)c(C(C)=Nc2ccc(C(=O)O)cc2)c(=O)[nH]c1=O | 0.7 | 1.3 | -1.3 | 1 | 1
CNP(=S)(NC)OCCOc1ccc(OC)cc1 | 83.9* | 21.2 | 47.3 | 0.5 | 0.2
Cc1ccc(N)c(C(=O)c2ccccc2)c1 | 84.8* | 2.8 | 2.7 | 1 | 0.2
CCOP(=O)(C(NC(=O)c1ccccc1Cl)=C(Cl)Cl)c1ccccc1 (stereo not drawn) | 77.4* | 3.3 | 57.0* | 0.4 | 0.2
CC1CCC(C(=O)NC(C(=O)N2CCC3(CC2)OCCO3)C(C)C)CC1 (stereo not drawn) | 15.9 | 21.8 | 11.7 | 0.9 | 0.8
Oc1c(Br)cc(Br)cc1CN1CCN(Cc2ccccc2)CC1 | 73.8* | 6.9 | 39.2 | 0.6 | 0.3

Screening data deposited in PubChem BioAssay by several laboratories.
